DT40 TDP1 CPT = DT40-hTDP1 cell growth loss with CPT; Potency, µM (highest dose often 46.2 µM), most hits filed as inhibitors; chicken DT40 Tdp1-/-;hTDP1 cells + 20 nM CPT, ATP luminescence, 48 h; hit rate 12% among 420,000; also: nearly all actives have a fitted effect of over 55% in size
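Cell growth measured by CellTiter-Glo luminescence after a minimum 48 h, 37 C compound exposure with 20 nM CPT in Tdp1-knockout DT40 cells stably expressing hTDP1, seeded 400/well; qHTS titration format.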
TDP1 cell noCPT = qHTS for Inhibitors of human tyrosyl-DNA phosphodiesterase 1 (TDP1): qHTS in cells in absence of CPT; DT40 Tdp1-/- hTDP1 cells, no CPT, ATP luminescence, 48 h; Potency, µM (top dose mostly 46.2 µM), actives largely listed as inhibitors; hit rate 15% among 420,000; also: nearly all actives have a fitted effect of over 55% in size
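No-CPT arm: Tdp1-/-;hTDP1 DT40 cells (400/well) plus compounds, incubated ≥48 hr at 37 °C. Readout CellTiter-Glo luminescence.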
TDP1 inh = blocks human tyrosyl-DNA phosphodiesterase 1; Q9NUW8; recombinant TDP1, AlphaScreen DNA substrate cleavage; Potency, µM (series often up to 130 µM), most hits filed as inhibitors; hit rate 0.28% among 350,000; AID 485290; also: nearly all actives have a fitted effect of over 40% in size
Target sequence (Q9NUW8 whole entry, looked up): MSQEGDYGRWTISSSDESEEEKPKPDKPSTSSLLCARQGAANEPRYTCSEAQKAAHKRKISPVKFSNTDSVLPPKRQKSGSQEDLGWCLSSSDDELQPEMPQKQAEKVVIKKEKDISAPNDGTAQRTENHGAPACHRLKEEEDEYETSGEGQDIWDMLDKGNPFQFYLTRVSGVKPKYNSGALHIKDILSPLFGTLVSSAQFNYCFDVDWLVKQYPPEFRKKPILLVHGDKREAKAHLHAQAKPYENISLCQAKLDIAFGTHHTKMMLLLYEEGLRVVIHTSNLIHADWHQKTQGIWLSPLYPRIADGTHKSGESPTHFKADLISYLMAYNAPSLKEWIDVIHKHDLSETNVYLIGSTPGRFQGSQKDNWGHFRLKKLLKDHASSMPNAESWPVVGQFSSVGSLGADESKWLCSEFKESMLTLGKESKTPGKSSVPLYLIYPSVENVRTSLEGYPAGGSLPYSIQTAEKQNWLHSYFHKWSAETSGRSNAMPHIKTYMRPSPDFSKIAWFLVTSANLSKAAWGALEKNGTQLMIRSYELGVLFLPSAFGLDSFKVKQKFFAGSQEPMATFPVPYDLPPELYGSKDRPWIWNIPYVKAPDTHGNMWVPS
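Enzyme-compound mixtures sat 15 min at room temperature, followed by a 5 min reaction with 15 nM final substrate and 10 min with AlphaScreen beads. Recombinant human Tdp1 was used at 1 nM final.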
IL-1B inflam inh = inhibitors of inflammasome signaling (IL-1 beta secretion) | THP-1 LPS/ATP IL-1B secretion, AlphaLISA, 16 h; stronger effect = lower value | activity change, % at 57.5 µM | hit rate 4.7% among 360,000; in the data active = activity change below about -50%; inconclusive = mostly about -30% to -49%
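Secreted IL-1B measured by AlphaLISA bead assay after 16 h compound exposure of THP-1 cells; compounds (final up to 57.5 uM) added 1 h before LPS (250 ng/mL) and ATP (1.25 mM) stimulation; lower signal means less secretion.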
HepG2 viability = kills HepG2 cells in TGF-b inhibitor counter-screen; HepG2 CAGA-GFP viability, ATP luminescence, 18 h; Potency, µM (series often up to 46.1 µM), hits mostly cytotoxic; hit rate 0.76% among 410,000; AID 588856
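CellTiter-Glo luminescence gave cytotoxicity after 18 hours at 37 degrees C. The cells were HepG2 CAGA-GFP in 1% FBS DMEM, stimulated with 500 pg/mL TGF-beta after compound addition. %Activity was normalised to no-cell wells (complete cell-killing) and DMSO (no toxicity), and curves were fitted and classified.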
TGFb SMAD3 inh = TGF-b pathway inhibition; HepG2 CAGA-GFP TGF-b/SMAD3 reporter, GFP fluorescence, 18 h; TGF-beta stimulated, 500 pg/mL final; Potency, µM (series often up to 46.1 µM), most hits filed as inhibitors; hit rate 1.2% among 410,000; AID 588855; also: nearly all actives have a fitted effect of over 65% in size
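Smad-responsive CAGA-GFP expression was quantified in HEPG2 cells exposed to compounds and 500 pg/mL final TGF-beta for 18 h at 37 degrees C; unstimulated wells defined full inhibition.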
A number is an active result; . = inactive; ? = inconclusive; / = no result given; ! = a repeat was not active; [ ] = dose if it differs, or a comment. Rows were chosen to be rich in hits. Some 19% of all compounds tested hit in one or more screens of this group. Unless noted, calls follow the shape of the dose curve; as a rule, active = well fitted curve in the direction sought with a large enough effect; inconclusive = small, poorly fitted or top-dose-only effect, or another doubt; inactive = no such curve, though single readings can be large; an effect the other way counts as inactive or inconclusive.

SMILES	DT40 TDP1 CPT	TDP1 cell noCPT	TDP1 inh	IL-1B inflam inh	HepG2 viability	TGFb SMAD3 inh
CCOC(=O)Nc1sc(C(=O)N(CC)CC)c(C)c1C(=O)OCC	.	.	.	.	.	.
COc1ccc2c(CC(=O)OCC(=O)Nc3cccc(C)c3)coc2c1	.	.	.	.	.	.
CCCn1c2ccccc2c2cnn(CC(=O)NCCCN3CCCCC3)c(=O)c21	.	.	.	.	.	.
COc1cc(/C=N/NC(=O)c2cccnc2)ccc1OS(=O)(=O)c1cc(C)ccc1C	?	23µM	.	-76	.	.
O=C(Nc1ccccc1Oc1ccccc1)c1cnccn1	.	.	.	.	.	.
O=C1/C(=C\c2ccccc2)SC(=S)N1CCC(=O)N1CCCCC1CCO (centres undefined)	?	?	.	?	.	.
Cc1ccc(NC(=S)NC2CCCCC2)cc1S(=O)(=O)N(C)C	?	?	.	.	.	.
Cc1ccc(NC(=O)N2CCN(c3ccccn3)CC2)cc1	.	.	.	.	.	.
CC(=O)c1c(N2CCN(c3ccccc3)CC2)nc(=S)n(-c2ccccc2)c1C	23µM	21µM	.	-65	.	.
OCc1cc([C@@H](O)CNCCCCCCOCCCCc2ccccc2)ccc1O	9.4µM	11µM	.	/	.	?
CCCCC(=O)N1CCN(c2nc3c(C)c(C)ccc3s2)CC1	?	18.4µM	.	/	.	.
C=CCNCC(=O)N1N=C(c2ccc3ccccc3c2)CC1c1ccc(OC)cc1 (centres undefined)	8.2µM	13µM	.	.	.	.
Cc1ccc(NC(=O)c2c(NC(=O)C(F)(F)F)sc3c2CCCCC3)cc1	2.6µM	3.7µM	.[12.3 µM]	/	.	1.1µM
COc1ncnc2c1ncn2CCCNCC(C)c1ccccc1 (centres undefined)	.	.	/	.	.	.
O=C(CSc1nc(Nc2ccccc2)c2ccccc2n1)c1ccc(Cl)cc1	13µM	18µM	.	/	.	.
CC(C)NC(=O)C1(C)CN(S(C)(=O)=O)CC(=O)N1CCc1ccccc1 (centres undefined)	.	.	/	.	/	/
OCCNNC(=S)NC1CC2C=CC1C2 (centres undefined)	.	.	.	.	.	.
CCC1CN(C(=O)N2CCC(C(=O)N3CCN(c4ccccc4F)CC3)CC2)c2ccccc2O1 (centres undefined)	16µM	16µM	.	/	.	?
CC(NC(=O)CSc1ncccn1)c1ccc(Cl)cc1Cl (centres undefined)	.	?	.	.	.	.
Cc1cc(O)c(C(C)C)cc1N=Cc1ccccc1O	3.7µM	4.6µM	.	.	.	?
COC(=O)[C@]12CCCCC=C1N(Cc1cccc3ccccc13)C(=O)[C@H](CC(=O)NCc1cccc(C(F)(F)F)c1)C2	?	?	/	-73	/	/
CC(C)C[C@H](NC(=O)c1[nH]cnc1C(=O)N[C@@H](Cc1ccccc1)C(=O)OC(C)(C)C)C(=O)OC(C)(C)C	16µM	?	.	-50	.	11µM
COc1ccc(-c2ccc3c(N)c(C(=O)c4ccc(OC)c(OC)c4)sc3n2)cc1	9.2µM!	9.2µM	.	.	.	?
N=NC(=O)c1ccccc1Nc1c(O)[nH]c2ccccc12	21µM	?	/	.	.	.
Cc1ccc2c(c1)c1c(c(=O)n(-c3ccccc3)c(=O)n1CC(=O)NCCC1=CCCCC1)n2C	.	.	.	/	.	.
SMILES	DT40 TDP1 CPT	TDP1 cell noCPT	TDP1 inh	IL-1B inflam inh	HepG2 viability	TGFb SMAD3 inh
COc1ccccc1Cn1c(/C=C/c2ccccc2)nc2ccccc21	?	?	.	-80	.	?
COc1ccc(CNC(=O)C2CCCN2S(=O)(=O)c2ccccc2)cc1 (centres undefined)	?	?	.	.	.	.
Cc1nn(CC(=O)NCc2ccccc2Cl)c(=O)c2cccn12	.	.	.	/	.	.
Cc1cc(C)cc(Nc2nc(-c3ccc(S(=O)(=O)N4CCCC4)cc3)cs2)c1	8.2µM	7.31µM	.	?	.	.
COc1cc2oc(=O)c(CC(=O)NCCc3ccccc3F)c(C)c2cc1OC	.	.	.	/	.	?
O=C(CCN1C(=O)S/C(=C\c2ccccc2)C1=O)N1CCOCC1	?	.	/	-80.1	.	.
COc1ccc(S(=O)(=O)NC2CC(=O)N(c3ccccc3)C2)cc1C (centres undefined)	.	.	/	.	.	.
O=C(O)/C=C\c1cc2c(cc1[N+](=O)[O-])OCO2	.	.	.	.	.	.
CN(C)c1ccc(/C=C/c2nc3ccccc3s2)cc1	16µM	0.1µM	.	.	.	13µM!
COc1cnc(-c2ccccn2)nc1Sc1ccc(Cl)cc1	1.3µM	1.46µM	.	.	.	.
COc1cnc(-c2ccccn2)nc1Sc1ccc(F)cc1	0.581µM	0.517µM	.	.	.	.
CCOC(=O)C1CCN(C(=O)COC(=O)C2CCN(S(=O)(=O)c3ccc(C)c(C)c3)CC2)CC1	.	.	.	.	.	.
O=C(CCC(=O)c1cccs1)NNC(=O)c1cccc(Cl)c1	?	23.1µM	.[0.505 µM]	.	.	.
N#Cc1c(C(F)(F)F)cc(-c2cccs2)nc1SCC(=O)Nc1ccc(Cl)cc1	16.4µM	?	/	/	.	.
CCc1cccc(CC)c1NC(=O)C1CN(S(=O)(=O)c2ccccc2)CCN1S(=O)(=O)c1ccccc1 (centres undefined)	?	?	.	.	.	?
COC(=O)[C@@]12CCCCN1[C@H](c1ccc(SC3CCCCC3)c(OC)c1)[C@@H]1C(=O)N(C)C(=O)[C@@H]12	?	?	.	.	.	?
N#Cc1ccc2sn(-c3ccccc3)c(=O)c2c1	3.7µM	4.6µM	/	.	.	?
COc1cccc(-c2c(C(=O)O)cc(O)c3ccc(OC)cc23)c1	.	.	/	.	.	.
Fc1cccc(Cc2noc(CN3CCCCC3CCc3ccccn3)n2)c1 (centres undefined)	.	?	.	-79	.	.
Nc1c(C(=O)Nc2ccccc2)sc2nc3c(c(-c4ccco4)c12)CCCC3	?	?	.	-51	.	.
C/C(CS(=O)(=O)c1ccccc1)=N\O	.	.	.	.	.	.
Cc1csc(NC(=O)c2c(O)c3cccc4c3n(c2=O)CCC4)n1	/	/	.	/	/	/
CCN(CC)CCN(Cc1cc2cc(C)cc(C)c2[nH]c1=O)C(=S)NCc1ccco1	26µM	23µM	.	.	.	.
COc1ccc(N2C(=O)CC(N3CCC(O)(c4ccc(Br)cc4)CC3)C2=O)cc1 (centres undefined)	18µM	?	.	.	.	.
C[C@H](CO)N1C[C@H](C)[C@@H](CN(C)C(=O)Oc2ccccc2)OCc2cn(nn2)CCCC1=O	.	.	/	.	.	.
Oc1ccc(/C=N/NC(=S)Nc2cccnc2)c(O)c1O	9.2µM	15µM	/	.	.	.
